PPC-1+TRAIL kill – compounds killing PPC-1 cancer cells with TRAIL present, primary screen, TRAIL potentiator project, ATPLite luminescence, uHTS; PPC-1 cells + TRAIL, ATPLite viability luminescence; cell killing (% activity), % at 4 µM or 5 µM; hit rate 0.41% among 220,000; AID 1443, 2008;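 active = cell killing above 50% in the first pass at 4 µM, then a duplicate retest at 5 µM averaging 50% or more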;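 note: plate controls were cells with TRAIL plus DMSO for no effect and medium-only wells lacking cells for full effect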
HIF-2a block – HIF-2a reporter inhibitors, primary screen, luminescence, 786-0 RCC cells. AID 624352, 2012. 786-0 RCC cells HIF-2a reporter, luciferase luminescence, overnight. inhibition, % at 18.8 µM. hit rate 0.72% among 360,000;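 active = inhibition of the luminescence signal of 40% or more relative to plate controls, in a single-dose primary screen at 18.75 µM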
KKLEB tox – cytotoxicity in KKLEB CF airway cells, primary screen, cytotoxicity control for CF NF-kB inhibitor project, cell-based, uHTS, fluorescence assay plates; KKLEB CF airway cells viability, ATPlite luminescence, overnight; stronger effect = lower value; cells stimulated with P. aeruginosa culture filtrate; activity change (cytotoxicity), % at 5 µM; hit rate 0.36% among 360,000;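 active = corrected activity change at or below -50% at 5 µM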
C8 TRAIL sens – viability loss with TRAIL in NB7+C8 cells, primary screen, TRAIL sensitizer project, cell-based, ATPlite luminescence | inhibition (viability loss, TRAIL sensitization), % at 10 µM | hit rate 1% among 360,000;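 active = compounds causing at least 50% loss of cell viability in the single-dose screen, relative to plate controls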
CF NFkB block – inhibitors of PAF-induced NF-kB signaling, primary screen, cell-based, GFP fluorescence, uHTS. inhibition, % at 5 µM. hit rate 0.86% among 360,000. AID 588850, 2011. KKLEB NF-kB-GFP reporter, GFP fluorescence overnight;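 active = at least 50% inhibition at 5 µM, scaled per plate between neutral and stimulator controls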;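 note: PAF is a Pseudomonas aeruginosa culture filtrate used as stimulus; plate controls were PAF-stimulated DMSO wells for no effect and unstimulated DMSO wells for full effect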
Peg3 prom inh – Peg3 promoter-driven luciferase inhibitors, primary screen, cell-based, HeLa, luciferase luminescence | inhibition, % at 20 µM | HeLa PEG-Prom luciferase reporter, overnight | AID 588405, 2011 | hit rate 1.7% among 360,000;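 active = inhibition of at least 50% at 20 µM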
The depositor's hits bear a star; · = no result given. Compounds with a hit are over-represented: about 3.1% of the library has one in this group of screens.

SMILES	PPC-1+TRAIL kill	HIF-2a block	KKLEB tox	C8 TRAIL sens	CF NFkB block	Peg3 prom inh
CCN(CC)CCNC(=O)c1ccc(NC(=O)c2cn(-c3ccccc3)nc2-c2cccs2)cc1	31	-78	-13	4	-14	106*
COc1ccc(-c2nc(CN3CCN(c4cc(C)nc(C)c4)CC3)c(C)o2)c2ccccc12	33	1	-22	3	14	82*
COc1ccccc1CN1C(=O)C(C)ON=C1c1ccccc1F (stereo not drawn)	·	-3	-2	18	-17	-2
CCCCNc1c(-c2ccc(SC3CCCCC3)cc2)nc2ccccn12	·	-159	-26	36	23	-252
Cn1c(=S)[nH]c2sc3c(c2c1=O)CCC(C(C)(C)C)C3 (stereo not drawn)	·	-178	6	53*	6	-123
Nc1nnc2cc(Br)ccc2n1	·	-21	-24	-2	28	3
CCCC(=O)N1CCC1(C)C(=O)NS(=O)(=O)c1cccc(C)c1 (stereo not drawn)	·	-1	-9	1	15	2
Clc1ccc2oc3c(Cl)ncnc3c2c1	18	18	-15	0	20	84*
CN(C)c1ccc(C(=O)n2nnc3ccccc32)cc1	26	-42	-36	26	69*	-20
CCCCn1c(N)c(N(CCOC)C(=O)COC(=O)CSc2cc(C)c3ccccc3n2)c(=O)[nH]c1=O	·	4	4	-11	-5	-4
CC1Oc2ccc(C#N)cc2N(Cc2ccccc2OC(F)(F)F)C1=O (stereo not drawn)	·	17	-16	17	10	13
Nc1cc(Nc2ccccc2)ccn1	·	4	-24	3	-9	-18
O=C(Cc1ccsc1-c1ccccc1)NO	7	7	-3	63*	-6	13
COc1ccc2c(c1)CC/C(=C\Nc1ccc3c(c1)OCO3)C2=O	13	-388	-13	52*	-8	-213
Cc1nnsc1S(=O)c1ccc(Cl)cc1 (stereo not drawn)	·	9	3	-9	-9	17
Cc1cc2c([nH]c3ccccc32)c2c1OC(C)(C)C=C2	-3	-281	-14	13	16	-390
Cc1ccc(-c2cc(C(=O)N/N=C/c3ccc([N+](=O)[O-])o3)c3ccccc3n2)o1	·	-206	-7	68*	-72	-138
O=C(Cn1nnc(-c2ccccc2NC(=O)c2ccccc2)n1)Nc1ccc2c(c1)OCCO2	6	-1	-54*	-1	20	-1
COc1ccc(C2CC(=O)Oc3cc(C)c(Cl)c(C)c32)cc1 (stereo not drawn)	·	5	-11	13	18	8
C/C(=N\Nc1nc2ccccc2[nH]1)c1cc2ccccc2o1	14	-192	-34	59*	-4	-175
CCCCc1ccc(NC(=O)c2cnccn2)cc1	21	-96	-27	55*	-8	-63
C=C(C)c1nc(Oc2ccccc2)nc(Oc2ccccc2)n1	·	11	1	55*	6	106*
O=C(CCl)N1CCN2C(=O)c3ccccc3C12c1ccc(Cl)cc1 (stereo not drawn)	4	20	1	-6	19	87*
Cc1cc2ccccc2n2c(SCC(=O)Nc3ccc(S(=O)(=O)N4CCCCC4)cc3)nnc12	14	5	-7	-15	-9	11
Cc1cccc(Nc2nc(N3CCCCC3)nc(N3CCCCC3)n2)c1	5	-1	4	18	-5	19
SMILES	PPC-1+TRAIL kill	HIF-2a block	KKLEB tox	C8 TRAIL sens	CF NFkB block	Peg3 prom inh
COc1cccc2c(N/N=C/c3ccccc3)cc(C)nc12	·	4	-20	-9	31	11
Cc1ccc(N=Nc2ccc3ccccc3c2O)cc1	·	-7	-63*	75*	4	6
Cc1ccc(-c2cc(C(=O)n3cnc4ccccc43)c3ccccc3n2)cc1C	48	-160	-4	67*	-4	-127
C[C@]12CC[C@@H]3c4ccc(O)cc4CC[C@H]3[C@@H]1CC[C@@H]2O	7	-8	27	0	-7	25
O=C(Cc1cccc(NC(=O)C2CCN(C(=O)CCc3ccccc3)CC2)c1)Nc1cccc(C(=O)N2CCCCC2)c1	·	-4	-3	2	2	4
Cc1ccc(NC(=O)CSc2nc3ccccc3c(=O)n2CCCN2CCCCC2)cc1C	15	35	-16	11	16	55*
O=C(Nc1nc2ccccc2n1CCN1CCOCC1)c1ccccc1	·	-10	-5	12	-1	-5
COc1cc(-c2nc3ccccc3s2)ccc1O	13	-216	0	9	-24	-180
Cc1cccc(/C(N)=N/OC(=O)c2cccc3ccccc23)c1	·	-189	38	92*	20	0
CCc1ccc(C(O)c2ncc(-c3cccc4ccccc34)[nH]2)cc1 (stereo not drawn)	·	-4	-2	6	-19	17
C[C@H]1CN(c2ccccc2)C(=O)[C@@H]1CC(=O)Nc1ccc(Br)cc1	·	-7	5	-13	-10	-8
CC(C)(CO)NCc1ccccc1OCC(=O)Nc1ccccc1	8	-85	-13	-8	19	-25
c1ccc2nc(-c3nc4ccccc4o3)ccc2c1	23	17	-27	76*	-40	19
O=S(=O)(NC1c2cccc3cccc(c23)C1N1CCNCC1)c1ccc(Cl)cc1 (stereo not drawn)	11	11	-19	12	24	77*
c1ccc(OCCn2c(-c3ccco3)nc3ccccc32)cc1	8	-149	5	0	-18	-83
Nc1ccc2oc(-c3ccccn3)nc2c1	34	-162	3	31	1	-147
COc1cc(C(=O)NN=Cc2ccc(N(C)C)cc2)cc(OC)c1OC	·	9	-29	-19	44	-17
Cc1ccc2c(c1)C(=NC1CCCCC1)c1cc3ccccc3nc1-2	14	-142	7	64*	-32	-200
COCCNc1c(-c2ccc(OC)c(OC)c2)nc2ccc(Cl)cn12	·	-21	2	23	-12	7
Cc1ccc(O)c(Cc2cc(C)cc(Cc3cc(C)ccc3O)c2O)c1	·	17	6	2	21	56*
CCc1ccc(Nc2n[n+](-c3ccccc3)c(-c3ccc(N(CC)CC)cc3)s2)cc1	·	-123	1	53*	33	84*
Cn1c(=O)c2cc(NC(=O)NCCc3ccccc3)ccc2n1Cc1ccc(F)cc1	·	-78	-24	-12	24	-78
